# USP2a inh – qHTS Assay for Inhibitors of Ubiquitin-specific Protease USP2a; Ubiquitin carboxyl-terminal hydrolase 2 (Homo sapiens), O75604; USP2a enzymatic assay, qHTS inhibition; Potency, µM (doses to about 38.3 µM), for the others: top-dose activity change, negative = inhibition, most hits filed as inhibitors; 0.1% of 60,000 active; AID 927, 2007; further: nearly all actives have a fitted effect of over 60% in size
#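 USP2 core (20nM final) preincubated 30 min RT with compound, then Ub-PLA2 20nM and NBD C6-HPC 20uM final added; buffer 20mM Tris-HCl pH 8.0, 2mM CaCl2. Fluorescence Ex 460/Em 535 read at 0 and 2.5 h; normalized to NEM.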
# UbGFP stabilizer – Ubiquitin-GFP Assay | Ubiquitin-GFP reporter cells, proteasome inhibition, GFP fluorescence; response scale: untreated = 0%, 10 µM MG-132 = 100% | Potency, µM (titrated, usually from 45.9 µM), for inactives: at the highest dose activation (GFP accumulation), most hits filed as activators | 67,000 tested, under 10 active; active means well fitted activation curve with a large enough effect, not every such curve was filed as active; inconclusive means small, poorly fitted or top-dose-only effect, or another doubt; inactive means no such curve, though single readings can be large or run the other way
#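 Proteasome block read as GFP accumulation: ubiquitin(G76V)-GFP U2OS cells exposed to compound (2.9 nM–46 uM) for 4 hr at 37 C. Normalization used untreated cells as 0% and 10 uM MG-132 as 100%; concentration-response curves fitted.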
# Bst PK mod – Pyruvate Kinase. purified pyruvate kinase, luminescence ATP production; ribose 5-phosphate activator present at AC10. Potency, µM. AID 361, 2006. 1.2% of 51,000 active; in the data active means potency below about 11 µM; inconclusive means mostly about 12 µM to 25 µM;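 the screen sought inhibitors and activators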;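 further: scaled between full activation by ribose 5 phosphate and full inhibition by luteolin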
# TSHR agonist – qHTS Assay for Agonists of the Thyroid Stimulating Hormone Receptor; HEK293-CNG-TSHR cells (CNG channel as cAMP sensor), membrane potential dye, cAMP; Potency, µM (highest dose often 57.1 µM), inactives show top-dose activation, actives largely listed as activators; 0.48% of 73,000 active; AID 926, 2007; active means well fitted activation curve with a large enough effect in the main read-out, with a control signal flat, not every such curve was filed as active; inconclusive means small, poorly fitted or top-dose-only effect, or a change in a side signal; inactive means no such curve, though single readings can be large or run the other way; % of control where 0% means no effect;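 further: the control signal comes from parental cells without the receptor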
#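 cAMP rise detected as CNG-channel membrane depolarization by fluorescent dye (emission 590 nm), 30 min after compound, following 60 min dye loading containing 100 uM RO 20-1724 at room temperature. Cells: TSHR/CNG HEK 293, with parental CNG HEK 293 as control.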
# HEK293 cAMP cs – qHTS Assay for Agonists of the Thyroid Stimulating Hormone Receptor: Activators of Intracellular cAMP Concentrations in Parental HEK 293; parental HEK293 CNG cAMP sensor, membrane potential fluorescence; 2.5% of 73,000 active; Potency, µM (top dose mostly 57.1 µM), inactives show at the top dose activation, actives largely listed as activators; further: % of control where 0% means no effect; nearly all actives have a fitted effect of over 55% in size
#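 Counterscreen for endogenous-receptor signalling: CNG-channel HEK 293 cells report cAMP rise by membrane depolarization. After 60 min dye equilibration with 100 uM RO 20-1724, compounds incubated 30 min before bottom-read fluorescence at 590 nm.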
# GBA activity – Glucocerebrosidase. purified enzyme, resorufin glucoside fluorescence (screen aimed at inhibitors), 20 min. AID 360, 2006. Lysosomal acid glucosylceramidase (Homo sapiens), P04062. Potency, µM. 1.1% of 48,000 active; in the data active means potency below about 15 µM; inconclusive means mostly about 16 µM to 33 µM;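 further: the screen sought inhibitors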
# Target sequence (P04062 whole entry, looked up): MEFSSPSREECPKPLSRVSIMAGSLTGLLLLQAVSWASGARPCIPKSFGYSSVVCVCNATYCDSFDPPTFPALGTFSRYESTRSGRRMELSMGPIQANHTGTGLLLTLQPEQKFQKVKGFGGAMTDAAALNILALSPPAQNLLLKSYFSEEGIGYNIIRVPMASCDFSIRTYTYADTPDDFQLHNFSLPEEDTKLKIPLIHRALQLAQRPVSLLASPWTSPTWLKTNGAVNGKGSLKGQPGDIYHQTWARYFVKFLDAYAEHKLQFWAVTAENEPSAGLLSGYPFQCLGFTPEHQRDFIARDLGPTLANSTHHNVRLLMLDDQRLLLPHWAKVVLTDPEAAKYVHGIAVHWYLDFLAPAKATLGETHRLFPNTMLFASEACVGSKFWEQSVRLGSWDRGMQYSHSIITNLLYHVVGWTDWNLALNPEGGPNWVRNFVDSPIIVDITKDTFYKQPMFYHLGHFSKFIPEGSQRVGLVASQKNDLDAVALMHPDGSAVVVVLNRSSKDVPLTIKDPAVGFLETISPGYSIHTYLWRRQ
#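 Normal human glucocerebrosidase (0.2 nM final) was assayed with resorufin β-D-glucopyranoside (30 uM final) in 50mM citric acid/KH2PO4, 10mM sodium taurocholate, 0.01% tween-20, pH 5.9. Compounds were titrated; fluorescence (Ex 548, Em 600) read after 20 min at RT.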
# The depositor's hits bear a star; i = inactive; ? = inconclusive; nt = no result shown; ! = not confirmed by another sample; [ ] = another dose, or the depositor's remark. A selection: hits, their analogues and other compounds. The true share with any hit is near 4.1%. Unless noted, the call rests on the fitted dose curve; in most records, active means well fitted curve in the direction sought with a large enough effect; inconclusive means small, poorly fitted or top-dose-only effect, or another doubt; inactive means no such curve, though single readings can be large; an effect the other way counts as inactive or inconclusive. Potency means the concentration at half of the fitted maximal effect.
SMILES,USP2a inh,UbGFP stabilizer,Bst PK mod,TSHR agonist,HEK293 cAMP cs,GBA activity
O=c1c2c(nc3cc(-c4ccc(F)cc4)[nH]n13)CCCC2,nt,-3.3%,5.32*,-4.4%,6.9%,?
O=C(NC1CCCC1)C(c1cccs1)N(Cc1ccco1)C(=O)Cn1nnc(-c2cccs2)n1 (centres undefined),28.9%,-1.7%,>57,?,20µM*,10.8*
COc1ccc(C(=O)N2CCC[C@@]3(CCN(Cc4ccccc4OC)C3)C2)cc1,19.8%,-11.1%,nt,?,15.8µM*,nt
CCCCCCCC/C=C\CCCCCCCC(=O)N(CCO)CCO,nt,nt,nt,?,-15.6%,nt
CS(=O)(=O)N(CC(N)=O)Cc1ccc(Cl)cc1,3.0%,-0.4%,>57,1.9%,9.6%,>76.9
CCCc1cc(=O)oc2cc3oc(C)c(C)c3cc12,-13.4%,-1.8%,>57,?,25.1µM*,>76.9
COc1ccc(N(CC(=O)Nc2ccc(C)c(C)c2)S(=O)(=O)c2c(C)n[nH]c2C)cc1,52.9%,-5.7%,>57,18.6%,-1.4%,15.2*
CCN(CC)c1ccc(/C=N/NC(=O)c2ccc(O)cc2)cc1,nt,nt,nt,?,-33.7%,nt
CCn1ncc(Br)c1C(=O)Nc1cc(C(=O)OC)ccc1C(=O)OC,0.0%,2.5%,>57,?,12.6µM*,>76.9
Cc1ccc(S(=O)(=O)Nc2ccc3c(c2)ncn3C(C)(C)C)cc1,20.7%,15.8%,nt,3.5%,8.0%,nt
O=C(Nc1nc2ccccc2n1CCOc1ccc(Cl)cc1)c1ccco1,nt,6.2%,nt,?,25.1µM*,nt
COc1ccc(-c2nnc(SCc3nnc(-c4ccccc4)o3)n2-c2ccccc2)cc1,2.9%[7.66 µM],11.9%[9.17 µM],nt,18.8%[11.4 µM],9.6%[11.4 µM],nt
CCOC(=O)Cn1nc(-c2ccc(Cl)cc2)cc1N,8.9%,3.2%,5.79*,?,?,>76.9
O=C(CS(=O)(=O)c1cn(Cc2cccc(F)c2)c2ccccc12)N1CCOCC1,6.4%,4.4%,>57,0.6%,10.8%,>76.9
CC(C)OCCCNc1ncnc2c1cnn2-c1ccccc1,nt,nt,8.88*,nt,nt,nt
Cc1ccnc(Nc2nc(-c3c(C)nc4sccn34)cs2)c1,20.4%,-1.3%,10.8*,-15.6%,-13.6%,>76.9
CC(=O)N1CN(CCCn2ccnc2)Cc2c1sc1c2CCCC1,3.6%,0.0%,>57,0.0%,11.2%,?
COc1ccc(-c2nnc3sc(-c4cccs4)nn23)cc1OC,12.0%,-1.7%,2.61*,12.8%,17.1%,>76.9
O=C(O)CCSCC(=O)c1ccc2c(c1)OCCO2,6.2%,9.5%,>57,21.1%,13.9%,>76.9
CCCC12CN3CC(C)(CN(C1)C3c1ccc(OC(C)C)cc1)C2=O (centres undefined),8.5%,14.0%,>57,21.5%,11.2%,1.97*
CC1(C)NC(=O)N(c2ccc([N+](=O)[O-])c(C(F)(F)F)c2)C1=O,4.1%,6.1%,nt,-1.3%,-11.2%,nt
CCOC(=O)COc1cc2c(C(=O)OCC)c(C)oc2cc1Br,2.2%,16.8%,nt,?,?,nt
Cc1nc2cnc(N(C)C)nc2n(C)c1=O,-2.7%,-8.0%,nt,?,?,nt
CCc1cc(=O)oc2cc3oc(C)c(C)c3cc12,0.0%,-8.1%,>57,?,25.1µM*,i
COc1ccc(-c2nc3cnc(N4CCN(C)CC4)nc3n(Cc3cccc(OC)c3)c2=O)cc1,282.0%,-4.6%,nt,8.5%,6.7%,nt
SMILES,USP2a inh,UbGFP stabilizer,Bst PK mod,TSHR agonist,HEK293 cAMP cs,GBA activity
COc1cc(O)c2c(O)c3c(c4c2c1[C@@]1(C4)C(C)=CCCC1(C)C)[C@H](O)[C@@]1(O)CC(=O)C(C(N)=O)=C(O)[C@]1(O)C3=O,nt,-3.8%[9.17 µM],nt,5.8%[11.4 µM],12.9%[11.4 µM],nt
O=C(c1cc(C(F)(F)F)cc(C(F)(F)F)c1)N1CCC2(CCCN(c3ccncc3)C2)CC1,42.8%,1.3%,nt,?,7.94µM*,nt
CCOC(=O)C1CCCN(C(=O)c2cc3nc(-c4cccc(OC)c4)cc(C(F)(F)F)n3n2)C1 (centres undefined),23.5%,7.5%,>57,13.8%,16.5%,7.22*
C[N+](C)([O-])Cc1cc(-c2ccccc2)ccc1O,nt,1.1%[9.17 µM],nt,5.7%[11.4 µM],5.5%[11.4 µM],nt
Cc1cccc(C(=O)O)c1C[C@H]1NCC[C@H]2c3ccccc3N[C@@H]12,nt,5.8%[9.17 µM],nt,-4.6%[11.4 µM],0.4%[11.4 µM],nt
Cc1ccc(OC2C(O)COC2/C=C/C#Cc2ccc(C(C)(C)C)cc2)cc1 (centres undefined),nt,nt,nt,-4.7%[11.4 µM],2.4%[11.4 µM],nt
CC(C)CN1CCCC2(CCN(C(=O)c3ccco3)CC2)C1,62.5%,-0.9%,nt,11.8%,3.0%,nt
Fc1cc2nc(-c3ccncc3)[nH]c2cc1F,7.9%,5.2%,i,0.2%,1.3%,13.5*
COCCNc1ncnc2c1cnn2-c1ccc(Cl)cc1,nt,nt,10*,nt,nt,nt
O=C(CSc1nnc(-c2cccs2)n1-c1ccccc1)NCc1ccc2c(c1)OCO2,6.2%,0.8%,>57,nt,29.0%,>76.9
CC(C)c1nc2oc3c(=O)[nH]cnc3c2c2c1CCC2,1.58µM*,0.0%,>57,6.5%,0.5%,>76.9
CCc1nnc(NC(=O)CSc2nnc(-c3ccoc3C)n2CC(C)C)s1,24.8%,-3.1%,>57,-7.7%,-21.2%,>76.9
Cc1cc(C(=O)CSc2nnnn2-c2ccccc2)c(C)n1CC1CCCO1 (centres undefined),-4.8%,0.0%,>57,?,25.1µM*,>76.9
COc1ccc(-n2c(C)cc(C(=O)CSc3nnc(-c4ccoc4C)n3C)c2C)cc1,13.4%,-4.0%,>57,?,31.6µM*,>76.9
COc1cccc(-c2cc(=O)c3cc(O)ccc3o2)c1,nt,-9.1%,nt,?,?,nt
Cc1c(-c2ccccc2)nc2ccccc2c1C(=O)O,18.1%,-0.1%,>57,nt,7.1%,>76.9
COc1ccc(C(=O)Nc2ccc(Cl)cc2C(=O)NCc2ccco2)cc1OC,30.2%,-6.5%,nt,?,25.1µM*,nt
COc1ccccc1N1CCN(Cc2nc(N)nc(Nc3ccccc3)n2)CC1,25.1%,-4.7%,>57,0.7%,2.2%,4.8*
N#CCCn1c(=O)cnc2cnc(Nc3ccccc3)nc21,-7.1%,-8.0%,nt,3.2%,21.4%,nt
O=C(N/N=C/c1ccccc1O)c1cc(-c2ccccc2)n[nH]1,nt,nt,nt,21.5%,27.4%,nt
CCn1c(SCCOc2ccc(Cl)cc2)nnc1-c1cccs1,5.7%,-0.2%,>57,?,31.6µM*,>76.9
Cc1ccc2cc3c(N)c(C(=O)N4CCOCC4)sc3nc2c1,75.2%,0.0%,11.1*,-4.3%,-7.1%,>76.9
O=C(c1cccc(F)c1)N1CCN(c2cccc(C(F)(F)F)c2)CC1,4.2%,10.2%,>57,24.5%,14.5%,>76.9
CCOC(=O)[C@]1(CC(=O)O)CCCC1=O,nt,-0.5%[9.17 µM],nt,0.2%[11.4 µM],3.8%[11.4 µM],nt
O=C(OCCOc1ccccc1Cl)c1ccc(-n2cnnn2)cc1,1.2%,-1.1%,>57,?,39.8µM*,>76.9
O=C(CSc1nnnn1Cc1ccccc1)c1ccccc1,1.9%,1.0%,>57,?,31.6µM*,>76.9
